Results filed as inconclusive are left out. A call without a number means that no potency is given here. Unmarked numbers belong to inactive results. The source made the active and inactive calls. Calls come from the whole dose curve; as a rule, active = well fitted inhibition curve with a large enough effect; inconclusive = small, poorly fitted or top-dose-only effect; inactive = flat fitted curve, though single readings scatter. Peptide text beside a SMILES is read from it.
Potency is the fitted concentration of half-maximal effect.

In the experiment the target is Phospholipid hydroperoxide glutathione peroxidase GPX4 (Homo sapiens) (UniProt P36969). Kind of experiment: Primary qHTS Assay for Inhibitors of Recombinant Selenoprotein Glutathione Peroxidase 4 (GPX4) (AID 1845192). Note: nearly all actives have a fitted effect of over 65% in size. The conditions noted are these: recombinant GPX4, GR-coupled NADPH fluorescence, 15 min; series mostly up to 50 µM; activity change, negative = inhibition: at the top concentration. The text has this: Assay Provider: Elias S.J. Arner MD PhD.
Sequence of Phospholipid hydroperoxide glutathione peroxidase GPX4 (Homo sapiens) (P36969 whole entry, looked up): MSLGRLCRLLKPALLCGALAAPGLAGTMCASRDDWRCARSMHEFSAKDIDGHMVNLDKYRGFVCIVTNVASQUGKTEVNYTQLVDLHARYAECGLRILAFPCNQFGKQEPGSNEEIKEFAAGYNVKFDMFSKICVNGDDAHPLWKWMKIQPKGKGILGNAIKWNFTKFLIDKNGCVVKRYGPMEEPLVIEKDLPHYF
Department of Medical Biochemistry and Biophysics
Karolinska Institutet, Solna, Stockholm, Sweden
Selenoprotein glutathione peroxidases (GPX), like the ubiquitously expressed GPX1 and the ferroptosis modulator GPX4, enact their antioxidant activities by reducing hydroperoxides using glutathione. […] GPX1 and GPX4 inhibitors have thus shown promise as anti-cancer agents. Existing inhibitors are often promiscuous, or modulate GPX activity only indirectly, so novel direct inhibitors identified through screening against GPX1 and GPX4 could be valuable. Here, we developed optimized glutathione reductase (GR)-coupled GPX assays for the biochemical high-throughput screen (HTS) of almost 12,000 compounds with known mechanisms of action. Initial hits were triaged using a GR counter-screen, assessed for isoform specificity using a separate GPX2 assay, and were assessed for general selenocysteine-targeting activity using a thioredoxin reductase (TXNRD1) assay. With this suite of assays, we identified novel GPX1/GPX2- and GPX4-specific inhibitors and can here present a validated pipeline for future discovery research for selenoprotein-targeting agents.
SEQUENCE No. (e.g., 1, 2, 3, etc.); […] (e.g., Cells, Incubation, Reagent, etc.); VALUE; DESCRIPTION.
1; Reagent 1; 3 uL; 333.33 nM GPx4 enzyme or no enzyme control in 1536-well, black, solid Greiner assay plate.
2; Compound; 25 nL; Kalypsis pin tool (Wako USA) equipped with a 1536-well pin head.
3; Incubation; 30 min; room temperature.
4; Reagent 2; 1 uL; 500 nM GR, 5 mM GSH, 2.5 mM NADPH solution
5; Reagent 3; 1 uL; 2.5 mM CHP in 50% EtOH.
6; Detection; Fluorescence; ViewLux microplate reader, excitation 340 nm and emission 450 nm.
7; Incubation; 15 min; room temperature.
8; Detection; Fluorescence; ViewLux microplate reader, excitation 340 nm and emission 450 nm.
NOTES (numbers refer to Sequence numbers above)
1. 3 µL of 333.33 nM GPX4 and 0.016% BSA in assay buffer (50 mM Tris-HCl, 2 mM EDTA (pH 7.5), 150 mM NaCl) was added to columns 3-48 of 1536-well plates using a BioRAPTR Flying Reagent Dispenser (Let's Go Robotics (LGR), Carlsbad, CA). A no-enzyme control (0.01% BSA in TES assay buffer) was added to columns 1-2.
2. 25 nL, library and DMSO controls were added to each well with a pin tool (Kalypsys).
3. The assay plates were incubated for 30 minutes at room temperature.
4. 1 µL of master mix (500 nM glutathione reductase (GR), 5 mM reduced glutathione (GSH), 2.5 mM NADPH in assay buffer) was added.
5. 1 µL of cumene hydroperoxide (CHP) ([2.5 mM] in 50% EtOH) was then added within 5 minutes to initiate the reaction. Final concentrations were: 200 nM GPX4, 1 mM GSH, 0.5 mM CHP, 0.5 mM NADPH, 100 nM GR, 0.01% BSA.
6. Initial fluorescence readout (t=0) at 340/450 nm was measured using a ViewLux multimodal detector (PerkinElmer, Waltham, MA).
8. Endpoint fluorescence readout (t=15) at 340/450 nm was measured 15 min after room temperature incubation.
(qHTS replaces the single test concentration by a dilution series.)
Turning to `COc1c(O)cc2c(c1O)[C@@H]1O[C@H](CO)[C@@H](O)[C@H](O)[C@H]1OC2=O`, the Potency result was “inactive”.

Turning to `Cc1cc2c(s1)Nc1ccccc1N=C2N1CCN(C)CC1`, the Potency entry was “inactive”. On the same count and under the same terms, to `C[C@@H](N)C1CCC(C(=O)Nc2ccncc2)CC1` (stereo not given in full) belongs “inactive”. Take `COC(=O)[C@H](Cc1ccccc1)NC(=O)[C@@H](N)CC(=O)O` (H-Asp-Phe-OMe): the result was inactive. As for `Cc1cccc(C#Cc2ccccc2)n1`, the “activity change, negative = inhibition” value is -18.4%. In the case of `C[C@@H](c1ncncc1F)[C@](O)(Cn1cncn1)c1ccc(F)cc1F`, the Potency entry is “inactive”. `Cc1nccn1CC1CCc2c(c3ccccc3n2C)C1=O` (stereo not given): the Potency result is “inactive”.

For `COC(=O)C1=C(C)NC(C)=C(C(=O)OC(C)C)C1c1cccc2nonc12` (stereo not given), the outcome was inactive. As for `CCCCCCCCCCCCCCCCCCCCCCO`, the Potency entry is “inactive”. Take `COc1cc(Nc2c(C#N)cnc3cc(OCCCN4CCN(C)CC4)c(OC)cc23)c(Cl)cc1Cl`: the Potency entry is “inactive”. Same read-out and setting: for `O=C1c2c(O)cc(O)cc2OC(c2ccc(O)c(O)c2)C1O` (stereo not given) the value was “inactive”. `C[C@H](Cc1ccc(O)c(O)c1)[C@@H](C)Cc1ccc(O)c(O)c1`: the result was inactive. The same measure, in the same setting: for `Nc1nc(Cl)nc2c1ncn2[C@H]1C[C@H](O)[C@@H](CO)O1` the value was “inactive”; for `CC(C)(S)[C@@H](N)C(=O)O`, “inactive [at 4.52 µM]”.

With `COCCCN1CCC(NC(=O)c2cc(Cl)c(N)c3c2OCC3)CC1`, the Potency entry was “inactive”.

For the compound `O=C1CCc2ccc(OCCCCN3CCN(c4cccc(Cl)c4Cl)CC3)cc2N1`, the Potency entry is “inactive”. Consider `CN(C)[C@@H](CCOc1cccc2ccccc12)c1ccccc1`, for which the outcome was inactive. Consider `Cc1cccc(CN2CCN(C(c3ccccc3)c3ccc(Cl)cc3)CC2)c1` (stereo not given), for which the Potency entry was “inactive”. For the compound `COc1ccccc1N1CCN(CCN(C(=O)C2CCCCC2)c2ccccn2)CC1`, the Potency entry was “inactive”. With `Cc1ccc(C(=O)c2cc(O)c(O)c([N+](=O)[O-])c2)cc1`, the “activity change, negative = inhibition” value is -26%. In the case of `c1cnc2cc3c(cc2n1)C1CNCC3C1`, the Potency result was “inactive”. For `CCOC(=O)C1=C(O)C(=O)N(Cc2ccccc2)C1`, the Potency entry was “inactive”. Consider `NC(=O)Cc1cccc(C(=O)c2ccccc2)c1N`, for which the “activity change, negative = inhibition” value was 4.81%. As to `CCc1nc(N)nc(N)c1-c1ccc(Cl)cc1`, the Potency entry was “inactive”. Turning to `Cn1c(NCCN(CCO)CCCc2ccc([N+](=O)[O-])cc2)cc(=O)n(C)c1=O`, the “activity change, negative = inhibition” value is -17.3%. Turning to `Oc1ccc(OCc2ccccc2)cc1`, the outcome was inactive. Turning to `Clc1ccc(C(Cn2ccnc2)OCc2c(Cl)cccc2Cl)c(Cl)c1` (stereo not given), the Potency result was “inactive”. Still for that read-out and setting: for `COc1cc2c(N3CCN(C(=O)Nc4ccc(OC(C)C)cc4)CC3)ncnc2cc1OCCCN1CCCCC1` the value was “inactive”; for `O=C(NCCO[N+](=O)[O-])c1cccnc1`, “inactive”. As to `Nc1ccn([C@@H]2O[C@H](CO)[C@@H](O)C2O)c(=O)n1` (stereo not given in full), the “activity change, negative = inhibition” value is -12.5%. For `COc1ccc(C2(C#N)CCC(C(=O)O)CC2)cc1OC1CCCC1` (stereo not given), the Potency entry is “inactive”. Regarding `O=C(CCc1ccc(O)cc1)c1c(O)cc(O)cc1O`, the “activity change, negative = inhibition” value is -13.9%. As for `COc1cc(C(C)=O)ccc1OCCCN1CCC(c2noc3cc(F)ccc23)CC1`, the “activity change, negative = inhibition” value is -3.22%. Consider `COC1=C(OC)C(=O)C(CCCCCCCCCCO)=C(C)C1=O`, for which the Potency entry is “inactive”.

For the compound `c1ccc2[nH]c(-c3cscn3)nc2c1`, the Potency result was “inactive”.

As to `Cc1c(OCC(F)(F)F)ccnc1CS(=O)c1nc2ccccc2[nH]1` (stereo not given), the Potency is 4.53 µM (active).

`Cc1nc2n(c(=O)c1CCN1CCC(c3noc4cc(F)ccc34)CC1)CCCC2`: the outcome was inactive. Regarding `Oc1ccc(-c2nc(-c3ccc(F)cc3)c(-c3ccncc3)[nH]2)cc1`, the Potency result is “inactive”. On the same count and under the same terms, to `Nc1ncn([C@H]2C[C@H](O)[C@@H](CO)O2)c(=O)n1` belongs “inactive”; to `Cc1nc(Nc2ncc(C(=O)Nc3c(C)cccc3Cl)s2)cc(N2CCN(CCO)CC2)n1`, “inactive”.
